Results on 26 compounds are retold here after PubChem BioAssay (Tox21).

The nature of assay [1]: A CellTox Green Cytotoxicity Assay to monitor cytotoxicity in HepG2 cells - 8 hour (AID 1224890). Further: nearly all actives have a fitted effect of over 45% in size. The essentials:
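Real-time, homogeneous cytotoxicity readout: dead-cell DNA staining by CellTox Green in HepG2 monolayers, fluorescence measured at timed intervals up to 40 h of continuous compound exposure.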

A short description of assay [2]: qHTS assay to identify small molecule antagonists of the estrogen receptor alpha (ER-alpha) signaling pathway using the BG1 cell line in the presence of 0.1 nM 17-beta-estradiol - cell viability counter screen (AID 1259241). Further: nearly all actives have a fitted effect of over 40% in size. Further: potency means the concentration at half of the fitted maximal effect. Summed up:
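Cells were plated and left 24 hr, compounds in DMSO were pinned in, 17beta-estradiol was added to 0.1 nM final, and after 22 hr CellTiter-Fluor reagent was added for 30 min before fluorescence was read.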
On the technique in general: In qHTS, concentration-response curves come from the screen itself.

Assay [3] can be described thus: qHTS assay to identify small molecule antagonists of the androgen receptor (AR) signaling pathway using the MDA cell line in the presence of 0.5 nM R1881 - cell viability counter screen (AID 1259242). Further: nearly all actives have a fitted effect of over 45% in size. Summed up: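 Cytotoxicity toward MDA-kb2 cells is measured by CellTiter-Fluor live-cell protease fluorescence after 16 hr compound exposure at 37C in the presence of 0.5 nM R1881 stimulator.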

Assay [4] can be described thus: qHTS assay to identify small molecule phospholipidosis (PLD) inducers (AID 1259344; active means well fitted curve in the direction sought with a large enough effect; an effect the other way counts as inactive or inconclusive). The essentials:
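Phospholipidosis is scored by imaging LipidTOX-stained pits in HepG2 cells exposed to compound for 24 h at 37 C; pit counts and integrated intensities per well and per cell serve as outputs.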

Assay [5] is described as follows: qHTS assay to identify small molecule HDAC inhibitors (AID 1259364). Further: top concentration of the series differs between compounds; nearly all actives have a fitted effect of over 45% in size. The essentials:
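Homogeneous cell-based luminescent assay of endogenous class I/II HDAC activity; HCT-116 cells, 2 h compound exposure, 30 min HDAC-Glo development at RT.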

The nature of assay [6]: qHTS assay to identify small molecule HDAC inhibitors - cell viability counter screen (AID 1259365). Further: series mostly up to about 92 µM; nearly all actives have a fitted effect of over 50% in size. Summed up:
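Counter screen in wild-type HCT-116 cells: compounds dissolved in DMSO are pin-transferred onto overnight-plated cells and left 2hr at 37C. ATP-based CellTiter-Glo luminescence then measures viable cells.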

Assay [7] can be described thus: qHTS assay to identify small molecule agonists of the sonic hedgehog signaling (Shh) pathway - cell viability counter screen (AID 1259366). Further: nearly all actives have a fitted effect of over 50% in size. Further: potency means the concentration at half of the fitted maximal effect. The essentials:
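Cells are plated at 2,000 per well and left 4hr at 37C, 5% CO2 before compound addition. After 23hr of treatment, CellTiter-Fluor reagent is added for 1hr at 37C and fluorescence is measured.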

Assay [8] can be described thus: qHTS assay to identify small molecule antagonists of the sonic hedgehog signaling (Shh) pathway - cell viability counter screen (AID 1259367). Further: nearly all actives have a fitted effect of over 55% in size. Further: potency means the concentration at half of the fitted maximal effect. The essentials:
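Cells: 3T3 Gli1-Luc, 2,000/well, 4 hr pre-incubation. Compounds in DMSO, then conditioned medium. Incubation 24 hr, 37C, 5% CO2. CellTiter-Fluor at 23 hr, 1 hr, fluorescence.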

Assay [9] concerns the target Estrogen receptor (Homo sapiens) (UniProt P03372). Briefly: qHTS assay to identify small molecule antagonists of the estrogen receptor alpha (ER-alpha) signaling pathway using the BG1 cell line in the presence of 0.1 nM 17-beta-estradiol (AID 1259244). Further: nearly all actives have a fitted effect of over 50% in size. The essentials: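 After 5 days in hormone-depleted medium (charcoal-stripped serum, no phenol red), VM7Luc4E2 cells were seeded, incubated 24 h, then co-treated with compound and 0.1 nM (final) estradiol for 22 h before luminescence detection.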

Assay [10] deals with Androgen receptor (Homo sapiens) (UniProt P10275). Description: qHTS assay to identify small molecule antagonists of the androgen receptor (AR) signaling pathway using the MDA cell line in the presence of 0.5 nM R1881 (AID 1259243). Further: nearly all actives have a fitted effect of over 50% in size. Summed up: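 Steps: seed MDA-kb2 cells, incubate 5 hr at 37C; pin-transfer compounds in DMSO; add R1881 to 0.5 nM final; incubate 16 hr; add ONE-Glo, wait 30 min at room temperature; read luminescence.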

Values without a mark were called inactive. Records with an inconclusive call do not appear. Active and inactive are the calls of the source. Unless noted, the call rests on the fitted dose curve; in most records, active means well fitted curve in the direction sought with a large enough effect in the repeat runs; inconclusive means weak or mixed curves; inactive means no such curve, though single readings can be large; an effect the other way counts as inactive or inconclusive.
On the % scale 0 is the no-effect control and ±100 the full control effect.

Chain of Androgen receptor (Homo sapiens) (P10275 whole entry, looked up): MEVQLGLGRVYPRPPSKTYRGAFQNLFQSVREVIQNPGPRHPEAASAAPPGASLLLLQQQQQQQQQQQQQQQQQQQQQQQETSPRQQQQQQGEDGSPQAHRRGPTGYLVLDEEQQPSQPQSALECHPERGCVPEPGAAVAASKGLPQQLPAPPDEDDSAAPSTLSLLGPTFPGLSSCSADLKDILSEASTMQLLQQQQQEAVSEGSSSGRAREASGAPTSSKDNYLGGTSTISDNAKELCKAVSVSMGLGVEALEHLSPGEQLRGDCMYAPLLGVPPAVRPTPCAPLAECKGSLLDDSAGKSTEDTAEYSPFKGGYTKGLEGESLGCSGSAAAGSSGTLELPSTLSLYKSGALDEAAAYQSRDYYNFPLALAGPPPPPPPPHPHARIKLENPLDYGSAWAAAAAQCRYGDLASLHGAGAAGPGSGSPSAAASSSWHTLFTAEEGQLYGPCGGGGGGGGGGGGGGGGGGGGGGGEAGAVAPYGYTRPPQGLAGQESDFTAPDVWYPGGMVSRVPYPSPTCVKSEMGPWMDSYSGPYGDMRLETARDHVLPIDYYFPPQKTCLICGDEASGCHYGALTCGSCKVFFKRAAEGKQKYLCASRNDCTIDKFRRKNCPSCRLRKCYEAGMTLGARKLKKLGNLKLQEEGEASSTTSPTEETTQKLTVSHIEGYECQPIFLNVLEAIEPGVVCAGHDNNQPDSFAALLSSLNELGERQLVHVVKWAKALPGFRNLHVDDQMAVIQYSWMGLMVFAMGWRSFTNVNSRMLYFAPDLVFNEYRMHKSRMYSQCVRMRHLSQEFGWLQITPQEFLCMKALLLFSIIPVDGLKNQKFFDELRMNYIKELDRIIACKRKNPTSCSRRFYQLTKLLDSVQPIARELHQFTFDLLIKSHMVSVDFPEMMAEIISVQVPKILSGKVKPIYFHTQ
Chain of Estrogen receptor (Homo sapiens) (P03372 whole entry, looked up): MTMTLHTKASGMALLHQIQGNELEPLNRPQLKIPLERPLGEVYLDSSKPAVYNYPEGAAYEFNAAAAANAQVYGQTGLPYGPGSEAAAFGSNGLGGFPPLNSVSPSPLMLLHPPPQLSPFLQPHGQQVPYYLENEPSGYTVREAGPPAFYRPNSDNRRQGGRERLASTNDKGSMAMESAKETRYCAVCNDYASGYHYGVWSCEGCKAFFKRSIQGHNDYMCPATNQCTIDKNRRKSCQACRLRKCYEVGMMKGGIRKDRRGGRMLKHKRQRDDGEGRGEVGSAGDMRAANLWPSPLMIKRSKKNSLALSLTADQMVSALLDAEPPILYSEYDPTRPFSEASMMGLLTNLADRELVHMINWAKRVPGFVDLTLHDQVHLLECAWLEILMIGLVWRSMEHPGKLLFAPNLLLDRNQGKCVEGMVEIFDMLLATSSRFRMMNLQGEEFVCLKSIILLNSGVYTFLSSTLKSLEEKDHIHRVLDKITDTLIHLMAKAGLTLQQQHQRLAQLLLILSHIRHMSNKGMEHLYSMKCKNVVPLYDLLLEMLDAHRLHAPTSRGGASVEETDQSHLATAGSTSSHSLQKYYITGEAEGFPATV

On to `CC1=C(C(=O)O)N2C(=O)[C@@H](NC(=O)[C@H](N)c3ccc(O)cc3)[C@H]2SC1`, for which the call in [1], in assay [3], in [4] and in assay [6] was inactive. Besides, the Potency entry in assay [2], in assay [5], in assay [7] and in [8] was “inactive” each time.
`Cc1ccccc1OCC(O)CO` (configuration not stated): the compound was called inactive in [1], in assay [3], in assay [4] and in assay [6]. In addition, the Potency result in assay [2], in assay [5], in assay [7] and in [8] was “inactive” each time.
In the case of `CC(C)CC(C)CC(C)CC(C)COC(=O)c1ccccc1C(=O)OCC(C)CC(C)CC(C)CC(C)C` (configuration not stated), the compound was called inactive in assay [1], in [3] and in assay [6]. In addition, the Potency entry in [2], in assay [5], in [7] and in assay [8] was “inactive” each time.
For `O=C(OCC1(COC(=O)c2cccnc2)CCCC(COC(=O)c2cccnc2)(COC(=O)c2cccnc2)C1O)c1cccnc1`, the outcome in assay [1], in assay [3], in assay [4] and in assay [6] was inactive. Besides, the Potency entry in [2] was “inactive”.
As for `O=C1CCCC(=O)O1`, the compound was classed as inactive in assay [1], in [3] and in assay [6]. Further, the Potency result in [2], in assay [9], in [7] and in assay [8] was “inactive” in each case.
For `COc1ccc2nc(SCc3ncc(C)c(OC)c3C)[nH]c2c1`, the compound was called inactive in assay [1], in assay [3] and in [6]. The Potency entry in [10], in [9], in assay [5], in [7] and in assay [8] was “inactive” in each case.
On to `c1ccc2c(c1)ccc1c3ccccc3ccc21`, for which the compound was classed as inactive in assay [1], in assay [3] and in assay [6]. The Potency entry in [2], in assay [7] and in assay [8] was “inactive” throughout.
Take `CC(C)=O`: the compound was classed as inactive in assay [1], in assay [3], in assay [4] and in assay [6]. For the same compound, the Potency entry in assay [10], in [9], in assay [7] and in [8] was “inactive” throughout.
Take `Brc1ccc(-c2ccccc2)cc1`: the result in assay [1], in assay [3] and in assay [6] was inactive. Further, the Potency result in assay [2], in assay [7] and in [8] was “inactive” in each case.
`CC(C)(C)OC(=O)c1ccc(O)cc1`: the result in assay [1], in assay [3] and in [6] was inactive. Moreover, the Potency entry in assay [2], in assay [7] and in [8] was “inactive” in each case.
In the case of `COc1ccc(Br)c(C)c1`, the compound was classed as inactive in assay [1], in assay [3] and in [6]. Besides, the Potency entry in assay [2], in assay [5], in assay [7] and in [8] was “inactive” in each case.
For `CNC(=O)[C@H]1O[C@@H](n2cnc3c(NCc4cc(Cl)ccc4OCc4cc(C)no4)ncnc32)[C@H](O)[C@@H]1N`, the result in assay [1], in assay [3] and in assay [6] was inactive. The Potency result in assay [10], in [9], in assay [5] and in assay [7] was “inactive” each time.
As for `Nc1ccc2cc(S(=O)(=O)O)cc(O)c2c1`, the result in assay [1], in assay [3] and in [6] was inactive. Moreover, the Potency result in assay [10], in [9], in assay [5], in assay [7] and in assay [8] was “inactive” in each case.
`O=C(OCC(COC(=O)c1cccnc1)(COC(=O)c1cccnc1)COC(=O)c1cccnc1)c1cccnc1`: the compound was classed as inactive in [1], in assay [3], in assay [4] and in [6]. In addition, the Potency result in assay [10], in assay [9], in assay [5], in assay [7] and in [8] was “inactive” in each case.
On to `CC(C)=CCOC(=O)c1ccccc1`, for which the outcome in assay [1], in [3] and in [6] was inactive. Besides, the Potency entry in assay [2], in assay [7] and in [8] was “inactive” each time.
`COCCOCCOCCOCCOCCO`: the outcome in assay [1], in [3] and in assay [6] was inactive. Moreover, the Potency result in assay [2], in [5], in assay [7] and in assay [8] was “inactive” in each case.
As for `CCOCCOCCOCC`, the outcome in [1], in [3] and in [6] was inactive. Besides, the Potency entry in assay [2], in assay [5], in assay [7] and in assay [8] was “inactive” throughout.
With `COc1cc2c(cc1OC)C(=O)CC2`, the outcome in assay [1], in [3] and in [6] was inactive. Besides, the Potency result in assay [10], in [5] and in assay [7] was “inactive” in each case.
Regarding `C[Si](C)=O`, the cytotoxicity increase in assay [1] is -1.81% [at 6.97 µM]. The activity change, negative = cytotoxicity was -11.4% [at 8.39 µM] in assay [2] and 2.53% [at 8.39 µM] in [6]. Also, the viability change, negative = cytotoxic is 2.02% [at 8.39 µM] in assay [3], -1.38% [at 8.39 µM] in assay [7] and 0.12% [at 8.39 µM] in assay [8]. The activity change, negative = inhibition in assay [5] was 1.64% [at 8.39 µM].
Regarding `O=C(CCN1CCN(CCO)CC1)N1c2ccccc2Sc2ccc(C(F)(F)F)cc21`, the compound was classed as inactive in assay [1], in assay [3], in assay [4] and in assay [6]. The Potency entry in assay [10], in assay [9], in assay [5] and in assay [7] was “inactive” in each case.
`COc1cc(N)ccc1C`: the outcome in assay [1], in assay [3] and in assay [6] was inactive. Further, the Potency result in assay [2], in assay [5], in assay [7] and in [8] was “inactive” each time.
For the compound `O=C(O)CCSSCCC(=O)O`, the result in [1], in assay [3] and in assay [6] was inactive. The Potency result in assay [10], in assay [9], in assay [7] and in [8] was “inactive” in each case.
For `CCCOC(OCCC)OCCC`, the outcome in [1], in assay [3] and in assay [6] was inactive. The Potency result in [2], in [5], in [7] and in assay [8] was “inactive” throughout.
As for `COc1cc(NS(=O)(=O)c2ccc(N)cc2)nc(OC)n1`, the compound was called inactive in assay [1], in assay [3], in assay [4] and in assay [6]. Moreover, the Potency result in [10], in assay [9], in [7] and in assay [8] was “inactive” throughout.
Turning to `Nc1ccc([N+](=O)[O-])c(N)c1`, the compound was classed as inactive in assay [1] and in [6]. Besides, the figures for the Potency in assay [2], in assay [7] and in assay [8] were 53.1 µM (active), 29.9 µM (active) and 33.5 µM (active), respectively. The Potency entry in [9] was “inactive”.
On to `N[C@@H](CCC(=O)Nc1ccc([N+](=O)[O-])cc1)C(=O)O`, for which the outcome in [1] and in assay [6] was inactive. Besides, the Potency result in assay [2], in assay [10], in assay [9] and in assay [7] was “inactive” each time.
